The list is not random: actives were taken first. Their share in the collection is about 21%.
Shiga inhibitor – Shiga toxin inhibition. AID 2315. actives 9.2% (n = 290,000). Vero cells, Shiga toxin protein synthesis inhibition reporter. inhibition, % at 38.7 µM; in the data active = inhibition mostly above about 28%, no sharp cut-off; inactive = mostly below about 43%; note: 0% is about no effect
NS1 inh – inhibitors of influenza NS1 protein function; Potency, µM (highest dose often 46.1 µM), inactives show at the top dose activity, positive = more growth; actives 0.4% (n = 270,000); calls by dose curve; note: potency is the fitted concentration of half-maximal effect; actives are rising curves; nearly all actives have a fitted effect of over 50% in size
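Growth recovery, yeast-based: influenza A NS1 expressed in S. cerevisiae causes slow growth, and suppressors are detected by OD600. The parent strain without NS1 is used as positive control.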
Pf growth 96h – P. falciparum growth inhibition at 96 hour, primary screen for plastid delayed-death inhibitors; Potency, µM (titrated, usually from 28.7 µM), inactives show at the highest dose activity change, negative = inhibition, most hits filed as inhibitors; AID 504834; P. falciparum luciferase reporter growth, 96 h; actives 6.9% (n = 320,000); note: potency is the fitted concentration of half-maximal effect; % is set by controls: 0 for no effect and ±100 for the full control effect
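Luminescence readout: decreased luciferase signal marks inhibited growth of reporter-expressing P. falciparum in infected red cells (2% hematocrit, 0.05% parasitemia final), exposed to compound two generations (96 h, 37 C, 5% CO2).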
CHX counter – counter-screen hit for Shiga toxin inhibitors, cycloheximide; cell reporter, cycloheximide protein synthesis inhibition counterscreen; max response, %; actives 12% (n = 300,000); in the data active = max response mostly above about 13%, no sharp cut-off; inactive = mostly below about 14%; note: read at 38.3 µM for the half of the compounds with a filed dose; 0% is about no effect
Pf growth 48h – P. falciparum growth inhibition at 48 hours (one generation). AID 504832. P. falciparum luciferase growth in erythrocytes, 48 h. actives 5.9% (n = 310,000). Potency, µM (doses to about 28.7 µM), for inactives: at the highest dose activity change, negative = inhibition, hits mostly inhibitors; note: potency is the fitted concentration of half-maximal effect; % is set by controls: 0 for no effect and ±100 for the full control effect
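Here the parasites carry a stable luciferase gene and grow inside erythrocytes in Albumax-based RPMI medium with compound for one erythrocytic cycle. Activity is scored as loss of luminescent signal.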
Sm TGR inh – S. mansoni TGR enzyme inhibition; Q962Y6; purified TGR, DTNB reduction, TNB absorbance 405 nm; Potency, µM (series often up to 114 µM), for inactives: at the highest dose activity change, negative = inhibition, hits mostly inhibitors; actives 3% (n = 360,000); AID 485364; note: potency is the fitted concentration of half-maximal effect; % is set by controls: 0 for no effect and ±100 for the full control effect; nearly all actives have a fitted effect of over 60% in size
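Kinetic colorimetric format: TGR-catalysed, NADPH-driven DTNB reduction monitored via TNB absorbance. Enzyme dispensed at 20 nM; compound exposure 15 min at room temperature before reaction start.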
The depositor's hits bear a star; ? = inconclusive; . = not tested or not shown. Unless noted, calls come from the whole dose curve; as a rule, active = well fitted curve in the direction sought with a large enough effect; inconclusive = small, poorly fitted or top-dose-only effect, or another doubt; inactive = no such curve, though single readings can be large; an effect the other way counts as inactive or inconclusive.

SMILES	Shiga inhibitor	NS1 inh	Pf growth 96h	CHX counter	Pf growth 48h	Sm TGR inh
O=c1cc(-c2ccccc2)[nH]c2ccc(F)cc12	17	5%	1.5µM*	16	0.59µM*	-12%
CCc1nnc(NS(=O)(=O)c2ccc(NC(=O)CCC(=O)O)cc2)s1	-10	-14%	-16%	0	-4%	-12%
COCCCNC(=O)CCC(=O)N1Cc2ccccc2Oc2ncccc21	.	.	.	.	.	-2%
CC(C)C(=O)Nc1ncc(Cc2cccc(Cl)c2)s1	-17	-2%	4%	12	-14%	1%
CCN(C(=O)COC(=O)c1cc(-c2ccc(C)o2)nc2ccccc12)C1CCS(=O)(=O)C1 (stereo not drawn)	7	.	95%	13	41%	25µM*
O=[N+]([O-])c1cc(CN2CCN(c3ccccc3)CC2)c(O)c2ncccc12	-9	4%	-18%	-1	?	.
O=C(Nc1cccnc1Cl)C1CCCN(c2ncnc3c2nc2n3CCCCC2)C1 (stereo not drawn)	8	-28%	12µM*	1	-10%	-3%
Cc1ccc2cc(CN(Cc3ccco3)S(=O)(=O)c3c(C)ccc4nsnc34)c(=O)[nH]c2c1	30	-27%	4%	-2	?	8.9µM*
COc1cccc(/C=N/NC(=O)CNC(=O)c2ccco2)c1O	54	1%	22%	15*	-24%	7%
CC1CCN(S(=O)(=O)c2ccc3c(c2)oc(=O)n3CC(=O)NC(C)c2ccccc2)CC1 (stereo not drawn)	.	.	.	.	.	2%
CS(=O)(=O)c1ccc(Cl)c(NC(=O)CCc2ccccc2)c1	19	.	78%	-2	9%	-12%
O=C(COC(=O)c1ccccc1C(=O)c1ccc(Cl)c([N+](=O)[O-])c1)NC1CC1	10	.	2%	17	-2%	22µM*
CCCOc1cccc(C2c3c(oc4ccc(F)cc4c3=O)C(=O)N2c2nc(C)c(C(C)=O)s2)c1 (stereo not drawn)	.	.	.	.	.	-2%
COc1ccc(CNC(=O)CN(c2ccccc2OC)S(=O)(=O)c2ccc(C)cc2)cc1	.	.	.	.	.	6%
NNc1nc2c(F)cccc2s1	77*	-1%	84%	84*	75%	-6%
Cc1nc(N/N=C/c2ccccc2)nc(N(C)c2ccccc2)c1[N+](=O)[O-]	-4	17%	?	-2	0%	-2%
CCOC(Cn1cc(C)c(=O)[nH]c1=O)OCC	-7	.	9%	-1	25%	1%
CC(=O)Nc1nonc1-c1nnc(SCC(=O)Nc2ccc(C)c(Cl)c2)n1C	.	.	.	.	.	0%
COC(=O)c1ccc(NC(=O)c2ccc(NC(=O)c3ccco3)cc2)cc1	-14	7%	-7%	-2	?	-8%
CC(OC(=O)Cn1[nH]c(=O)c2ccccc2c1=O)C(=O)Nc1ccccc1[N+](=O)[O-] (stereo not drawn)	.	.	8%	.	2%	6%
CCOc1ccc(C(=O)NCCc2ccccc2)cc1	32	-91%	26%	24*	.	10%
C#CCOCCOCCOCCNc1nc(N2CCN(C(=O)CCCCCCCCCCNC(=O)[C@H](CCCCN)n3cc(C[C@@H](C)CC)nn3)CC2)nc(N2CCN(C(=O)CCCCCCCCCCNC(=O)[C@H](CCCN=C(N)N)n3cc(C[C@@H](C)CC)nn3)CC2)n1	.	.	3.3µM*	.	3.3µM*	?
Cc1ccc(-n2cc(-c3ccccc3)c3c(NC4CCCC4)ncnc32)cc1	.	.	.	.	.	0%
C(=N\Nc1nc2ccccc2[nH]1)/c1ccccn1	-12	.	342%	-6	-41%	12%
CC(C)Oc1ccc(CNC(=O)c2ccccc2NC(=O)c2nsc3ccccc23)cc1	.	.	.	.	.	-2%
SMILES	Shiga inhibitor	NS1 inh	Pf growth 96h	CHX counter	Pf growth 48h	Sm TGR inh
O=C(NC(=S)NCCC1=CCCCC1)c1ccc(Br)o1	72	-1%	15%	25	18%	-11%
Nn1c(SCC(=O)Nc2ccc(F)cc2)nnc1C1CCCCC1	-8	2%	.	-1	11%	21%
CC(C)(Oc1ccc(Cl)cc1)C(=O)Nc1ccc2oc(=O)ccc2c1	-9	-13%	?	-2	?	1%
CC(=Nc1ccccc1)C1=C(O)CCCC1=O	-2	4%	12µM*	-5	2%	-4%
COc1ccc2c(COC(=O)c3cccc(S(=O)(=O)NCC(C)C)c3)cc(=O)oc2c1	37	4%	?	20*	9.3µM*	89µM*
Cc1ccc(NCCC(=O)c2cccc([N+](=O)[O-])c2)c(C)c1	0	-36%	10%	35*	4%	0.5µM*
